Laboratory results reported in PubChem BioAssay (Tox21).
Where “and” joins values, the source holds several entries; their conditions need not be identical. Equal entries are not always repeated. Records with an inconclusive call do not appear. Where a call stands in place of a potency, no number is given. The source holds several records for some structures; these can differ, active in one and inactive in another. Calls of active or inactive are those of the source. The call rests on the fitted dose curve; in most records, active means well fitted activation curve with a large enough effect in the repeat runs; inconclusive means weak or mixed curves; inactive means flat fitted curve, though single readings scatter.

Test: A CellTox Green Cytotoxicity Assay to monitor cytotoxicity in HEK293 cells - 32 hour (AID 1224881); further: nearly all actives have a fitted effect of over 40% in size
Conditions: CellTox Green fluorescence; series mostly up to 76.8 µM
From the text: National Center for Advancing Translational Sciences [NCATS]
NIH Chemical Genomics Center [NCGC]
U.S. Environmental Protection Agency [EPA]
National Institutes of Environmental Health Sciences [NIEHS]
National Toxicology Program [NTP]
Cell-based models are critical for drug discovery. Determining the natural cytotoxic effects resulting from test compounds is an essential research activity. A CellTox Green Cytotoxicity Assay to monitor cytotoxicity in real time of continues cell culture during 40 hours of the compound treatment was used to screen Tox21 10K library compounds in Hek293 cells. CellTox Green Cytotoxicity Assay is a nonlytic, homogeneous, biofluorescent method to measure cytotoxicity in cell culture after experimental manipulation. The assay system uses a proprietary asymmetric cyanine dye that is excluded from viable cells but preferentially stains the dead cell's DNA. […] Viable cells produce no appreciable increases in fluorescence. Therefore, the fluorescence signal produced by the binding interaction with dead cell DNA is proportional to cytotoxicity.
The mixture of Hek293 cell suspension and reagents were dispensed at 600cells/6 ul/well in 1536-well tissue culture treated black solid bottom plates using a Multidrop dispenser. After the assay plates were incubated at a 37 C/5% CO2 incubator for 5 hours, 23 nL of compounds dissolved in DMSO, positive and negative controls was transferred to the assay plate by a pintool work station. The plates were incubated at 37 C for 40 hours. The fluorescence intensity were measured at 0h, 8h, 16h, 24h, 32h and 40h time points using ViewLux plate reader during compound treatment.
Potency means the concentration at half of the fitted maximal effect.

Row | SMILES | Potency | cytotoxicity increase
1 | Oc1c(Cl)cc(Cl)cc1Sc1cc(Cl)cc(Cl)c1O | 49.1 µM (active) and 43.6 µM (active) and inactive | –
2 | Nc1cc(S(=O)(=O)O)cc2cc(S(=O)(=O)O)cc(O)c12 | inactive | –
3 | BrC1CCC(Br)C(Br)CCC(Br)C(Br)CCC1Br (stereo not given) | inactive | –
4 | N[C@@H]1CONC1=O | inactive | –
5 | Cc1cc(C2(c3cc(C)c(O)cc3C)OS(=O)(=O)c3ccccc32)c(C)cc1O | inactive | –
6 | Nc1cc(Cl)c(-c2cc(Cl)c(N)cc2Cl)cc1Cl | inactive | –
7 | CC(C)C(=O)c1c(C(C)C)nn2ccccc12 | inactive | –
8 | Nc1nc(=S)c2[nH]cnc2[nH]1 | inactive | –
9 | O=c1n(CC2CO2)c(=O)n(CC2CO2)c(=O)n1CC1CO1 (stereo not given) | inactive | –
10 | CC(=O)OCCOCCOCCOC(C)=O | inactive | –
11 | CC(C)(c1ccccc1)c1ccc(Nc2ccc(C(C)(C)c3ccccc3)cc2)cc1 | inactive | –
12 | O=C(O[C@@H]1Cc2c(O)cc(O)cc2O[C@@H]1c1cc(O)c(O)c(O)c1)c1cc(O)c(O)c(O)c1 | inactive | –
13 | CCN(CC)C(=S)SSC(=S)N(CC)CC | 141 nM (active) and inactive | –
14 | CC(=O)OCC1=C(C(=O)O)N2C(=O)[C@@H](NC(=O)Cc3cccs3)[C@H]2SC1 | inactive | –
15 | CC(C)(C)NC(=O)[C@@H]1CN(Cc2cccnc2)CCN1C[C@@H](O)C[C@@H](Cc1ccccc1)C(=O)N[C@H]1c2ccccc2C[C@H]1O | inactive | –
16 | Cc1ccc(-c2cc(C(F)(F)F)nn2-c2ccc(S(N)(=O)=O)cc2)cc1 | 49 µM (active) and inactive | –
17 | NC(=Nc1ccccc1)Nc1ccccc1 | inactive | –
18 | CCCOC(=O)c1cc(O)c(O)c(O)c1 | inactive | –
19 | CCCCCCCCCCCCCCCCCl | – | 8.79% [at 15.8 µM] (inactive)
20 | COc1ccc(COC(C)=O)cc1 | inactive | –

Row | SMILES | Potency | cytotoxicity increase
21 | CCN(CC)c1ccc2c(C)cc(=O)oc2c1 | inactive | –
22 | CCCCCCC(O)CCCCCCCCCCC(=O)O (stereo not given) | inactive | –
23 | c1cc(C(c2ccc(OCC3CO3)cc2)C(c2ccc(OCC3CO3)cc2)c2ccc(OCC3CO3)cc2)ccc1OCC1CO1 (stereo not given) | inactive | –
24 | CC(=O)O[C@]1(C(C)=O)CC[C@H]2[C@@H]3C[C@H](C)C4=CC(=O)CC[C@]4(C)[C@H]3CC[C@@]21C | inactive | –
25 | Cc1scc2c1N(C(=O)CN1CCN(C)CC1)c1ccccc1NC2=O | inactive | –
26 | CCN(CC)C(=O)Nc1ccc(OCC(O)CNC(C)(C)C)c(C(C)=O)c1 (stereo not given) | inactive | –
27 | NCCCCCC(=O)O | inactive | –
28 | CCn1cc(C(=O)O)c(=O)c2cc(F)c(N3CCNC(C)C3)c(F)c21 (stereo not given) | inactive | –
29 | COc1ccc(CCN2CCC(Nc3nc4ccccc4n3Cc3ccc(F)cc3)CC2)cc1 | 14.1 µM (active) and 23.9 µM (active) | –
30 | CCC(C)(C)C(=O)O[C@H]1C[C@@H](C)C=C2C=C[C@H](C)[C@H](CC[C@@H]3C[C@@H](O)CC(=O)O3)[C@H]21 | inactive | –
31 | NC(N)=NC(=O)Cc1c(Cl)cccc1Cl | inactive | –
32 | CCCNC(C)C(=O)Nc1ccccc1C (stereo not given) | inactive | –
33 | CC1=C(C=O)C(C)(C)CC=C1 | inactive | –
34 | O=C1CC2(CCCC2)CC(=O)N1CCCCN1CCN(c2ncccn2)CC1 | inactive | –
35 | O=C(O)c1cccc(C(=O)O)c1 | inactive | –
36 | c1ccc2cc3c(ccc4ccccc43)cc2c1 | inactive | –
37 | CCC(=O)/C=C/C1C(C)=CCCC1(C)C (stereo not given) | 49.1 µM (active) and inactive | –
38 | c1cnc2cc3c(cc2n1)C1CNCC3C1 | inactive | –
39 | O=C(O)CP(=O)(O)O | inactive | –
40 | CC(C)CCOC(=O)c1ccc(N(C)C)cc1 | inactive | –
